# Shown are actives, neighbours in structure and some others; about 11% of the full set was active somewhere.
# L3MBTL1 inh = inhibitors of human L3MBTL1 | Q9Y468 | AlphaScreen L3MBTL1–H3K9me1 peptide binding | Potency, µM (top dose mostly 57.1 µM), without a hit: at the highest dose activity, negative = inhibition, actives largely listed as inhibitors | actives 0.66% (n = 230,000) | AID 485360; also: potency is read from the fitted curve at half-maximal effect; % is scaled to controls: 0 for no effect and ±100 for the full control effect; nearly all actives have a fitted effect of over 60% in size
# Target sequence (Q9Y468 whole entry, looked up): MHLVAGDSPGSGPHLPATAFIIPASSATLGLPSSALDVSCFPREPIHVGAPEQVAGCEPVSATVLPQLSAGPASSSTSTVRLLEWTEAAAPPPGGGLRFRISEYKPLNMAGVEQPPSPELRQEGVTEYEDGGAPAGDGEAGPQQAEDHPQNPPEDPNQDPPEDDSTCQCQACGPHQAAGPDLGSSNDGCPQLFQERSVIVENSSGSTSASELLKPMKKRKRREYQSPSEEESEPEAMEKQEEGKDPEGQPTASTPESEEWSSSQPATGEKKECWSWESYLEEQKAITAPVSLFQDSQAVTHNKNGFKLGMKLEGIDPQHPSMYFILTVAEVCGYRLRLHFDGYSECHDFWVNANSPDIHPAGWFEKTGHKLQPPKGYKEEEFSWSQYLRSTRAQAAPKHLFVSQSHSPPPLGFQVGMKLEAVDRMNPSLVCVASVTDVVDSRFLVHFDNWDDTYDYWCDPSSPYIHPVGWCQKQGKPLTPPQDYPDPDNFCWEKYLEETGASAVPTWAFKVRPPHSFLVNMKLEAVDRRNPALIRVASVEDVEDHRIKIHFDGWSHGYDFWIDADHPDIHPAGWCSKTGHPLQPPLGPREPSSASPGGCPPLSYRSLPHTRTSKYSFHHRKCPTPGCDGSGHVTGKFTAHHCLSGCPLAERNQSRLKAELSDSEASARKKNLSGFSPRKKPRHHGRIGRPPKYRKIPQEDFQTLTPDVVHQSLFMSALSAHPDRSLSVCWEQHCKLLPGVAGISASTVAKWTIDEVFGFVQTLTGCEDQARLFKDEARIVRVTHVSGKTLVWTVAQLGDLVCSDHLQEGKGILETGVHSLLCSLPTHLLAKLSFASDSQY
#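 AlphaScreen assay: L3MBTL1 (50 nM final) was preincubated 30 min at room temperature with biotinylated H3(1-15)K9me1 peptide (75 nM final), then 30 min with library compounds; streptavidin donor and nickel chelate acceptor beads (10 ug/mL final) added, 30 min dark.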
# PI5P4K alpha inh = inhibitors of human PI5P4K alpha; P48426; PI5P4Kalpha enzyme, ADP-Glo luminescence, 60 min; stronger effect = lower value; max response, %; actives 1.2% (n = 330,000); AID 652105; active = max response of -50% or lower; inconclusive = between -30% and -50%; inactive = -30% or higher; also: value at the top dose of about 77 µM; % is scaled to controls: 0 for no effect and ±100 for the full control effect
#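 ADP-Glo luminescence end-point read after a 60 min room-temperature kinase reaction of PI5P4Kalpha plus substrate, initiated with ATP at 5 microM final. Buffer: 0.038 M HEPES pH 7.4, EGTA, 0.1% CHAPS, 5% DMSO.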
# BAZ2B inh = inhibitors of human BAZ2B bromodomain | Potency, µM (doses to about 114 µM), inactives show at the top dose activity change, negative = inhibition, actives largely listed as inhibitors | AlphaScreen BAZ2B-H3K14Ac peptide displacement | actives 4.4% (n = 360,000); also: potency is read from the fitted curve at half-maximal effect; % is scaled to controls: 0 for no effect and ±100 for the full control effect; nearly all actives have a fitted effect of over 60% in size
#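 Inhibition is scored as reduced AlphaScreen emission. The BAZ2B/b-H3(5-23)K14Ac complex (50 nM each) in PBS pH 7.4, 0.01% Tween-20 meets compound (up to 110 uM) for 30 min at RT before bead addition.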
# HP1b binding inh = HP1-beta chromodomain-methylated histone interaction inhibition | P83916 | AlphaScreen HP1-beta / biotin-H3K9me3 peptide binding | Potency, µM (highest dose often 114 µM), without a hit: top-dose activity change, negative = inhibition, most hits filed as inhibitors | actives 0.56% (n = 390,000) | AID 540317; also: potency is read from the fitted curve at half-maximal effect; nearly all actives have a fitted effect of over 70% in size
#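 AlphaScreen: HP1-beta (50 nM) preformed 30 min with biotin-H3(1-18)K9me3 peptide (50 nM) in PBS pH 7.4, 0.01% Tween-20. Compound added for 30 min at RT, then streptavidin donor/nickel chelate acceptor beads (10 ug/mL) for 30 min.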
# G9a inh = inhibitors of human histone lysine methyltransferase G9a; Q96KQ7; G9a H3K9 monomethylation, AlphaScreen, 2 h; Potency, µM (series often up to 102 µM), without a hit: at the highest dose activity, negative = inhibition, usual class: inhibitors; actives 8.8% (n = 350,000); AID 504332; also: potency is read from the fitted curve at half-maximal effect; % is scaled to controls: 0 for no effect and ±100 for the full control effect; nearly all actives have a fitted effect of over 75% in size
#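 G9a (20 nM) was preincubated 15 min with compound, then reacted 2 h at room temperature with 500 nM biotin-H3K9 peptide and 20 µM SAM. Monomethyl-H3K9 detected by AlphaScreen using anti-H3K9me1 antibody.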
# JMJD2A Tudor = blocks the human JMJD2A Tudor domain | AlphaScreen JMJD2A-Tudor / H3K4me3 peptide binding | AID 504339 | Potency, µM (top dose mostly 114 µM), for the others: at the highest dose activity change, negative = inhibition, most hits filed as inhibitors | O75164 | actives 4.4% (n = 390,000); also: potency is read from the fitted curve at half-maximal effect; % is scaled to controls: 0 for no effect and ±100 for the full control effect; nearly all actives have a fitted effect of over 50% in size
# The depositor's hits bear a star; u = inconclusive; x = no result shown; ! = not active in a repeat; [ ] = remark or other dose. Unless noted, calls follow the shape of the dose curve; as a rule, active = well fitted inhibition curve with a large enough effect; inconclusive = small, poorly fitted or top-dose-only effect; inactive = no such curve, though single readings can be large or run the other way.
SMILES,L3MBTL1 inh,PI5P4K alpha inh,BAZ2B inh,HP1b binding inh,G9a inh,JMJD2A Tudor
CCN1CCN(S(=O)(=O)Cc2ccccc2)CC1,-1.0%,x,-4.4%,12.2%,13.7%[12.7 µM],-7.7%
O=S(=O)(c1ccc(Cl)cc1)c1nc(-c2cccc(Br)c2)oc1NCc1ccccc1,x,x,-26.8%,12.0%,-36.1%[59 µM],-24.2%
CN1CCN(NC(=O)c2cc(-c3cccc(Cl)c3)nc3ccccc23)CC1,x,7.9,-18.2%,6.9%,u,-17.5%
COc1ccc(NCC(=O)N/N=C/c2ccc3c(c2)OCCO3)cc1,-12.2%,-3.0,u,-6.6%,u,u
COc1ccc(C(=O)NC(=S)Nc2ccc(CN3CCOCC3)cc2)cc1Br,x,2.8,u,-10.1%,44.7µM*,u
c1ccc(C2=Nc3ccccc3SC2c2nc3ccccc3[nH]2)cc1 (centres undefined),x,x,u,x,12.6µM*,x
Cc1ccc(NC(=S)Nc2ccc(C(C)C)cc2)cc1S(=O)(=O)N1CCCCCC1,-15.1%,-7.2,-12.5%,-23.5%,44.7µM*,-25.3%
COc1ccc(/C=N/Nc2nc(N3CCCC3)nc(N3CCCC3)n2)cc1O,-0.7%,-5.0,9.0%,29.5%,3.55µM*,-19.0%
Oc1ccc(/C=N/NC(=S)N/N=C/c2ccc(O)cc2)cc1,u,-51.0*,-21.1%,-5.1%,u,-21.3%[11.4 µM]
CC(=O)Nc1ccc(S(=O)(=O)N(CCCN2CCOCC2)Cc2cccs2)cc1,x,-5.2,79.4µM*,-7.9%,39.8µM*,44.7µM*
COc1ccc(NC(C)c2ccccc2)cc1 (centres undefined),x,0.6,39.8µM*,u,12.6µM*,50.1µM*
CCN(CC)S(=O)(=O)c1ccc(NN)nc1,-23.6%,-12.0,x,-4.4%,-2.3%,20µM*
Cc1cccc(N(Cc2ccccc2)C(=O)c2ccc(S(C)(=O)=O)cc2)c1,x,6.1,-16.5%,6.1%,u,-10.9%
CC[C@]12c3[nH]c4cc(-c5ccco5)ccc4c3CCN1C(=O)[C@@H](CC(=O)NCC13CC4CC(CC(C4)C1)C3)C[C@@H]2C(=O)N1CCN(C(=O)c2ccco2)CC1,-14.4%,-51.4*,x,18.1%,x,-32.6%
O=C(NCc1cccnc1)C(=O)Nc1nccs1,2.1%,x,x,x,u,x
O=[N+]([O-])c1cc([N+](=O)[O-])c(Oc2cccnc2Br)cc1NN1CCCCC1,-13.7%,-0.7,u,u,39.8µM*,u
Oc1c(Br)cc(Br)cc1/C=N/n1c(-c2ccccc2)n[nH]c1=S,10.4%[2.29 µM],-54.1*,u,u,10.3%[0.501 µM],39.8µM*
COc1ccc(NCC(=O)N/N=C/c2cc([N+](=O)[O-])ccc2N2CCCC2)cc1,-9.6%,u,u,u,8.91µM*,u
COc1ccc(Br)cc1/C=N/N1CCN(Cc2ccccc2)CC1,u,18.5,28.2µM*,u,u,39.8µM*
C[C@@H](C(=O)NCc1ccco1)N1C(=O)N2CCc3c([nH]c4ccccc34)[C@@]2(C)C1=O,-2.6%,1.0,50.1µM*,-13.0%,u,-28.6%
CCOC(=O)c1ccc(NC(=O)Cn2cc(C(=O)c3ccc(Cl)cc3)c(=O)c3ccc(C)nc32)cc1,x,x,10.7%[57.1 µM],6.2%,-5.7%[59 µM],-18.4%
CC1CCCN(c2nc3ccccc3nc2C(C#N)S(=O)(=O)c2cccs2)C1 (centres undefined),x,x,u,3.8%,u,u
C=CCc1cc(Cl)ccc1OCCNCCOC,x,14.3,50.1µM*,u,u,1µM*
CCN(CC)CCNC(=O)c1ccc(NC(=O)c2cccc(S(=O)(=O)N3CCc4ccccc43)c2)cc1,-11.5%,7.2,-12.7%,u,31.6µM*,u
COc1ccc(NC(=O)CSc2nc(-c3ccc(OC)cc3)[nH]c2-c2ccc(OC)cc2)cc1,x,x,-4.0%,13.0%,-3.9%[59 µM],-23.6%
SMILES,L3MBTL1 inh,PI5P4K alpha inh,BAZ2B inh,HP1b binding inh,G9a inh,JMJD2A Tudor
CCOC(=O)CN=C1CC(C)(C)CC2=C1Sc1ncnc(N(C)C)c1N2,-4.5%,x,u,-2.6%,4.47µM*,u
CCOC(=O)/C(C#N)=C1/C=Nc2ccccc2N1,x,x,-38.9%,18.9%,-8.8%[12.7 µM],-13.4%
COC(=O)CN1C(=O)[C@@H]2[C@H](C1=O)[C@@H]1CC(C(=O)OC)=C[C@@H](C(=O)OC)C3C1=C(C(=O)[C@@]3(C)NC(=O)c1ccccc1)[C@@H]2C (some centres undefined),x,x,x,21.5%,x,-6.9%
NC(Cc1ccccc1)c1csc(NC(=O)Nc2ccccc2Oc2ccccc2)n1 (centres undefined),x,-21.9,x,x,x,x
Cc1ccc(C)c(N2CCN(C(=O)c3cc4c(=O)oc5ccccc5c4s3)CC2)c1,x,x,1.0%,31.4%,-0.8%[59 µM],4.4%
O=C(C[n+]1cc(Br)cc2ccccc21)c1ccccc1,-0.3%,-0.9,u,7.6%,44.7µM*,u
CC(C)Oc1ccc(S(=O)(=O)N2CCOCC2)cc1NC(=O)CC1OC(=O)c2ccccc21 (centres undefined),-8.4%,1.5,-2.9%,16.2%,15.8µM*,-11.5%
Cc1cccc(C#Cc2ccccc2)n1,4.1%,-12.4,-8.2%,54.6%,20µM*!,u
N#Cc1ccsc1NC(=O)CCS(=O)(=O)c1ccccc1,x,-3.5,-3.9%,50.2%,44.7µM*,-8.5%
Cc1cccc(C(=O)N/C(=C\c2ccco2)C(=O)N2CCCC2)c1,x,4.0,-8.2%[57.1 µM],-14.6%,39.8µM*,-20.6%
O=[N+]([O-])c1cccc(C(=S)N2CCN(c3ccccc3)CC2)c1,-16.0%,-16.9,u,u,8.91µM*,-30.1%[57.1 µM]
COC(=O)C1Cc2c([nH]c3ccccc23)CN1C(C)=O (centres undefined),x,-4.6,-33.6%,-21.0%,50.1µM*,-28.7%
COc1ccc(CNC(=O)[C@H](Cc2ccccc2)NC(=O)C2CCN(C(=O)[C@H](C)N)CC2)cc1,x,-6.6,4.9%,32.5%,1.2%[12.7 µM],-2.0%
O=C(NCC1COc2ccccc2O1)c1cc(S(=O)(=O)N2CCOCC2)ccc1F (centres undefined),11.6%,-0.4,3.6%,20.5%,22.4µM*,-13.6%
Cc1ccc2c(CC(=O)N(Cc3cccc(Cl)c3)C3CCS(=O)(=O)C3)coc2c1 (centres undefined),x,x,-21.8%,19.7%,-3.8%[59 µM],-11.5%
COc1cccc(C(=O)/C=C2\Sc3ccccc3N2C)c1,67.2%,6.3,57.4%,162.7%,53.9%,82.5%
O=C(NN1C(=O)/C(=C/c2ccc(O)c(O)c2)SC1=S)c1ccccc1,u,-52.5*,5.62µM*,u,6.31µM*,12.6µM*
COc1ccc(CNC(=O)Cn2c(=O)n3nc(-c4cccc(F)c4)nc3c3ccccc32)cc1OC,x,x,1.4%,22.0%,-19.4%[59 µM],-7.5%
CCOC(=O)C(=O)Nc1cc(Cl)ccc1C,9.4%,1.1,8.0%,12.8%,12.1%[59 µM],-11.7%
CCN(CCCNC(=O)c1cc2c(=O)[nH]c3ccc(C)cc3c2s1)Cc1ccccc1,x,x,u,-2.1%,u,u
CCOc1ccc(CNC(=O)CS(=O)(=O)c2cccc3nsnc23)cc1,x,x,-4.6%,10.9%[57 µM],6.1%[59 µM],-20.0%
COc1ccc(CNC(=O)c2ccc3c(=O)n(CCCN4CCCC4=O)c(=S)[nH]c3c2)cc1,x,-12.9,-17.1%,9.0%,15.5%[59 µM],-20.4%
Cc1ccc2c(CNC3CCC(C)CC3)c(C(=O)O)n(Cc3cccc(F)c3)c2c1 (centres undefined),x,x,-19.6%,-3.4%,-32.3%[59 µM],-24.5%
CC1=C(c2ccc(C)c(C)c2)S(=O)(=O)N(Cc2ccc(C(=O)Nc3cc(F)ccc3F)cc2)C1=O,x,x,-8.5%,-4.7%,-4.0%[59 µM],-2.0%

# High-throughput results (PubChem)
